Where “and” joins values, the source holds several entries; their conditions need not be identical. Identical values can stand only once. Screen size: about 5,500 compounds; about 2,000 (36%) were called active. Another 18% or so got no clear call; they are omitted. Cut-off read from the data, not from the text of the source: active = normalized growth mostly below about 0.91 (no sharp cut-off); inconclusive = no clear call, values can overlap the other calls; inactive = mostly above about 0.92. The list shows a part of the results.
Test: chemical genetic growth profiling, strain panel (AID 1159580);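 note: tested at 20 µM; growth read once vehicle control cultures reached saturation at 30 °C; 1 = growth at the plate median or of vehicle wells; lower values mean less growth of the strain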
Conditions: S. cerevisiae deletion strains, growth OD

Measured: normalized growth

c1coc(CNc2ncnc3nc[nH]c23)c1
inactive: locus YAL013W, strain DEP1, stronger effect = lower value 0.998 | locus YAL021C, strain ccr4, stronger effect = lower value 0.995 | locus YAL026C, strain drs2, stronger effect = lower value 0.997 | locus YAL030W, strain snc1, stronger effect = lower value 1 | locus YBL061C, strain skt5, stronger effect = lower value 0.997 | locus YBR009C, strain hhf1, stronger effect = lower value 0.988 | locus YBR021W, strain FUR4, stronger effect = lower value 1.02 | locus YBR023C, strain chs3, stronger effect = lower value 0.996 | locus YBR171W, strain sec66, stronger effect = lower value 0.994 | locus YBR229C, strain ROT2, stronger effect = lower value 1.01 | locus YBR231C, strain swc5, stronger effect = lower value 1 | locus YBR279W, strain paf1, stronger effect = lower value 1 | locus YCL011C, strain gbp2, stronger effect = lower value 1 | locus YCL016C, strain dcc1, stronger effect = lower value 1 | locus YCL029C, strain bik1, stronger effect = lower value 0.991 | locus YCL061C, strain MRC1, stronger effect = lower value 1.01 | locus YCL069W, strain vba3, stronger effect = lower value 0.999 | locus YCR088W, strain abp1, stronger effect = lower value 0.991 | locus YDL005C, strain med2, stronger effect = lower value 0.995 | locus YDL035C, strain GPR1, stronger effect = lower value 1.01 | locus YDL040C, strain nat1, stronger effect = lower value 0.996 | locus YDL074C, strain BRE1, stronger effect = lower value 0.997 | locus YDL101C, strain DUN1, stronger effect = lower value 0.995 | locus YDL134C, strain PPH21, stronger effect = lower value 1.01 | locus YDL185W, strain tfp1, stronger effect = lower value 0.964 | locus YDL192W, strain arf1, stronger effect = lower value 0.99 | locus YDR001C, strain nth1, stronger effect = lower value 0.993 | locus YDR069C, strain doa4, stronger effect = lower value 1 | locus YDR101C, strain arx1, stronger effect = lower value 0.996 | locus YDR137W, strain rgp1, stronger effect = lower value 0.964 | locus YDR150W, strain NUM1, stronger effect = lower value 0.992 | locus YDR159W, strain sac3, stronger effect = lower value 0.974 | locus YDR162C, strain NBP2, stronger effect = lower value 0.992 | locus YDR195W, strain ref2 0.974 | locus YDR297W, strain sur2, stronger effect = lower value 0.997 | locus YDR318W, strain mcm21, stronger effect = lower value 0.995 | locus YDR334W, strain swr1, stronger effect = lower value 1.01 | locus YDR335W, strain msn5, stronger effect = lower value 1.01 | locus YDR388W, stronger effect = lower value 1 | locus YDR392W, strain spt3, stronger effect = lower value 0.991 | locus YDR502C, strain sam2, stronger effect = lower value 1.01 | locus YEL003W, strain gim4, stronger effect = lower value 1 | locus YEL037C, strain rad23, stronger effect = lower value 0.998 | locus YEL061C, strain CIN8 (second series), stronger effect = lower value 0.997 | locus YEL061C, strain CIN8, stronger effect = lower value 0.995 | locus YER015W, strain faa2, stronger effect = lower value 1 | locus YER016W, strain bim1, stronger effect = lower value 0.99 | locus YER110C, stronger effect = lower value 0.999 | locus YER111C, strain swi4, stronger effect = lower value 0.986 | locus YER155C, strain BEM2 (second series), stronger effect = lower value 0.97 | locus YER155C, strain BEM2, stronger effect = lower value 0.999 | locus YER167W, strain BCK2, stronger effect = lower value 1 | locus YFR010W, strain ubp6, stronger effect = lower value 1 | locus YGL078C, strain dbp3, stronger effect = lower value 0.992 | locus YGL086W, strain mad1, stronger effect = lower value 1 | locus YGL167C, strain pmr1, stronger effect = lower value 1 | locus YGL173C, strain kem1, stronger effect = lower value 0.993 | locus YGL227W, strain vid30, stronger effect = lower value 0.993 | locus YGL240W, strain doc1, stronger effect = lower value 0.996 | locus YGL248W, strain PDE1, stronger effect = lower value 1.02 | locus YGL253W, strain hxk2, stronger effect = lower value 0.995 | locus YGR078C, strain PAC10, stronger effect = lower value 0.994 | locus YGR135W, strain pre9, stronger effect = lower value 0.997 | locus YGR229C, strain SMI1, stronger effect = lower value 1 | locus YGR252W, strain gcn5, stronger effect = lower value 1.19 | locus YHR013C, strain ard1, stronger effect = lower value 0.983 | locus YHR027C, strain rpn1, stronger effect = lower value 1 | locus YHR030C, strain SLT2, stronger effect = lower value 0.998 and 0.973 | locus YHR079C, strain IRE1 (second series), stronger effect = lower value 0.996 | locus YHR079C, strain IRE1, stronger effect = lower value 0.964 | locus YHR094C, strain hxt1, stronger effect = lower value 0.957 | locus YHR129C, strain ARP1, stronger effect = lower value 0.999 | locus YHR142W, strain chs7, stronger effect = lower value 0.992 | locus YHR200W, strain rpn10, stronger effect = lower value 0.986 | locus YIL066C, strain RNR3, stronger effect = lower value 1.01 | locus YIL073C, strain SPO22, stronger effect = lower value 0.978 | locus YIL125W, strain kgd1, stronger effect = lower value 0.988 | locus YIR030C, strain dcg1, stronger effect = lower value 0.998 | locus YJL092W, strain hpr5, stronger effect = lower value 0.995 | locus YJL095W, strain BCK1 (second series), stronger effect = lower value 0.994 | locus YJL095W, strain BCK1, stronger effect = lower value 0.985 and 0.986 | locus YJL115W, strain asf1, stronger effect = lower value 1 | locus YJL129C, strain trk1, stronger effect = lower value 1.02 | locus YJL134W, strain LCB3, stronger effect = lower value 0.997 | locus YJL154C, strain vps35, stronger effect = lower value 0.997 | locus YJL164C, strain tpk1, stronger effect = lower value 0.997 | locus YJL166W, strain qcr8, stronger effect = lower value 1 | locus YJL168C, strain set2, stronger effect = lower value 0.996 | locus YJL187C, strain SWE1 (second series), stronger effect = lower value 0.992 | locus YJR043C, strain POL32, stronger effect = lower value 0.985 | locus YJR066W, strain TOR1, stronger effect = lower value 0.912

Reference: PubChem BioAssay AID1159580 (chemical genetic matrix, 2015)
